hgDAF12 agonist – agonists of H. glycines DAF-12 nuclear receptor; HEK293 GAL4-hgDAF12 UAS-luciferase reporter, agonist luminescence; normalized to butyrate control; activation, % at 6.8 µM; 370,000 tested, 1.8% active; AID 687014;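 active means activation above a cutoff set at the mean of all screened compounds plus 3 SD, cut at about 10% in these data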
hcDAF-12 act – activators of H. contortus DAF-12 nuclear receptor; 370,000 tested, 1.4% active; HEK293 hcDAF-12 lit1-tk-luc reporter, luminescence; 0% DMSO, 100% Δ7-dafachronic acid; AID 652067; activation, % at 6.8 µM;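 active means activation above the mean of all tested compounds plus 3 SD, cut at about 5.5% in these data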
DAX1 inh-1 – NR0B1 (DAX1) inhibition; P51843; HEK293 Gal4-DAX1 luciferase reporter, luminescence; inhibition, % at 6.75 µM; 340,000 tested, 0.99% active;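 active means inhibition above the mean over all tested compounds plus 3 SD, cut at about 4.2% in these data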;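 further: inhibition shows as a rise in luminescence from relieved DAX1 repression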
SMARCA2 act – activators of SMARCA2 function | MG213 cells, MMTV-luciferase reporter, dexamethasone, overnight | activation, % at 9.1 µM | 370,000 tested, 1% active | AID 652017; in the data active means activation above about 7.8%
DAX1 inh-2 – inhibitors of DAX1 repression of SF-1 activated StAR promoter | HEK293T StAR-luciferase reporter, SF-1/DAX-1 repression relief | inhibition, % at 6.8 µM | 370,000 tested, 1.1% active | AID 652010;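 active means inhibition above the mean over all tested compounds plus 3 SD, cut at about 3.6% in these data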;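 further: higher inhibition means more luminescence from relief of DAX-1 repression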
ssDAF-12 act – activators of S. stercoralis DAF-12 nuclear receptor; HEK293 ssDAF-12/GRIP1 lit1-tk-luc reporter, luminescence; % of 3 µM dafachronic acid response; activation, % at 6.8 µM; 370,000 tested, 1% active;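 active means activation above the mean over all tested compounds plus 3 SD, cut at about 0.9% in these data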
DAX1 conf – confirmation of human DAX1 (NR0B1) inhibitors; shares compounds with DAX1 inh-2; HEK293T StAR-promoter luciferase reporter, SF-1/DAX-1 repression; inhibition, % at 6.8 µM; 2,400 tested, 87% active; AID 652134;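 active means inhibition above the average of every tested compound plus 3 SD, cut at about 3.8% in these data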;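 further: active compounds raise luminescence by relieving repression of the StAR reporter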
Target sequence (P51843 whole entry, looked up): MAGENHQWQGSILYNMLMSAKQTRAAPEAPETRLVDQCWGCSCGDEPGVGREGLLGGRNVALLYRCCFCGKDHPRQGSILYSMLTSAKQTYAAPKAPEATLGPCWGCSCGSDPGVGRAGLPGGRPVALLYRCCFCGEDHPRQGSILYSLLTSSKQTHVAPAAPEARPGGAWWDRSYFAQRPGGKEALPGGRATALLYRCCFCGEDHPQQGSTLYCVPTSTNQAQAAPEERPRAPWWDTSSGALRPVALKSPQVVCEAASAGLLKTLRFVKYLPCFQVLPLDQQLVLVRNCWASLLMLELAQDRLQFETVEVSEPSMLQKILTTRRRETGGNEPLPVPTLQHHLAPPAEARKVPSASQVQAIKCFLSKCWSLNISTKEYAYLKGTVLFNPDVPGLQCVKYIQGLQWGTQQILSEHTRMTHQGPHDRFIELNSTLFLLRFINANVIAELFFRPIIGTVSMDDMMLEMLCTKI
SF1 AF2mut Luc – nonselective inhibitor or artifact in SF-1 mutant DAX1 counter-screen | shares compounds with DAX1 inh-2 | HEK293 StAR-luciferase, SF-1 AF2 mutant, luminescence | inhibition, % at 6.8 µM | 2,400 tested, 78% active;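 active means inhibition above the mean of all tested compounds plus 3 SD, cut at about 3% in these data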
Each line names hits and unclear results; the compound was inactive in the other large screens (follow-up assays come after a bar, where shown). Shown are actives, neighbours in structure and some others; about 4.8% of the full set was active somewhere.

CN(C)c1ccc(NC(=O)c2cnsn2)cc1	DAX1 inh-2 6.3 | DAX1 conf 7.4 | SF1 AF2mut Luc inactive
Cc1ccn2cc(-c3ccc4c(c3)NC(=O)CO4)nc2c1	hgDAF12 agonist 11, DAX1 inh-2 5.3 | DAX1 conf 8.6 | SF1 AF2mut Luc 6.0
C=CCNc1ccc2c(c1)OC[C@H](CC(C)C)NS2(=O)=O	none (no result: DAX1 inh-1)
CC(=O)Nc1ccc(NCCc2cccs2)cc1	none (no result: DAX1 inh-1)
COc1cccc(NC(=O)C(=O)N/N=C(\C)CC(=O)Nc2ccc(NC(C)=O)cc2)c1	hgDAF12 agonist 13, DAX1 inh-2 5.8 | DAX1 conf 5.9 | SF1 AF2mut Luc 5.8
CCN(CCn1cccn1)C(=O)c1cc(COc2ccccc2SC)on1	DAX1 inh-2 4.6 | DAX1 conf 7.1 | SF1 AF2mut Luc 5.4
O=C(C=Cc1ccccc1)N1CCCCC1	DAX1 inh-2 5.2 | DAX1 conf 6.2 | SF1 AF2mut Luc 4.7
Cc1nn(-c2ccccc2)c2sc(C(=O)NC3CCCCCCC3)cc12	none (no result: DAX1 inh-1)
Cn1cccc1C(=O)OCC(=O)Nc1ccc2c(c1)OCCO2	hgDAF12 agonist 11, DAX1 inh-2 7.1 | DAX1 conf 12 | SF1 AF2mut Luc 7.0
CN(CCOC(=O)c1cc2ccccc2o1)C1CN(Cc2cn(Cc3ccccc3C(F)(F)F)nn2)S(=O)(=O)C1 (configuration not stated)	none (no result: DAX1 inh-1)
O=C(OC12CCCN(C1)/C(=C/c1ccc(Cl)cc1)C2)C1CCCC1 (configuration not stated)	none (no result: DAX1 inh-1)
O=[N+]([O-])c1ccc2nc(-c3ccccc3)n(OCc3ccc(Cl)cc3)c2c1	none
COc1ccc([C@H]2OC(=O)C[C@H]2C(=O)N2CCN(c3ccccc3Cl)CC2)cc1OC	none (no result: DAX1 inh-1)
Cc1ccccc1NS(=O)(=O)c1nnc(NC(=O)c2ccccc2F)s1	none
CC(=O)c1cc(F)ccc1OCC(=O)Nc1ccc2c(c1)OCO2	hgDAF12 agonist 11, DAX1 inh-2 11, ssDAF-12 act 1.0 | DAX1 conf 12 | SF1 AF2mut Luc 6.3
Cc1ccc(C(=O)Nc2cccc(NC(=O)c3cccnc3)c2)cc1	none
CCOC(=O)c1c(C)[nH]c(C(=O)NNC(=O)c2ccccc2F)c1C	DAX1 inh-2 5.1 | DAX1 conf 8.3 | SF1 AF2mut Luc 6.5
COc1ccc2ccccc2c1C=Nn1c(-c2n[nH]c3c2CCC3)n[nH]c1=S	none (no result: DAX1 inh-1)
CCC(=O)C1CCCN(C(=O)CCc2nnc(-c3ccc4c(c3)OCO4)o2)C1 (configuration not stated)	none
CSc1ccc(CC(=O)N2CCC(n3nccc3NC(=O)C3CC3)CC2)cc1	hgDAF12 agonist 12, DAX1 inh-2 6.0 | DAX1 conf inactive | SF1 AF2mut Luc inactive
O=C(O)CCn1c(=O)sc2ccccc21	none
Cc1cc(C)c2nc(SCC(=O)N3CC(=O)Nc4ccccc43)c(C#N)cc2c1	DAX1 inh-2 4.8 | DAX1 conf 10 | SF1 AF2mut Luc inactive
O=c1c2ccccc2cnn1Cc1n[nH]c(=S)n1-c1ccc(Cl)cc1	none
Cc1ccnc(NC(=O)c2ccc3c(c2)NC(=O)C(C)S3)c1 (configuration not stated)	DAX1 inh-2 11 | DAX1 conf 9.2 | SF1 AF2mut Luc 3.9
CC(=O)Nc1cccc(C(=O)OCC(=O)c2ccccc2Cl)c1	DAX1 inh-2 5.1 | DAX1 conf 7.3 | SF1 AF2mut Luc 5.6
CCN(CC)C(=O)CC[C@H]1CC[C@]2(CCCN(S(=O)(=O)c3ccccc3)C2)O1	none (no result: DAX1 inh-1)
Cc1cc(NC(=O)COc2ccc3ccccc3c2Br)no1	DAX1 inh-2 6.0 | DAX1 conf 5.6 | SF1 AF2mut Luc 6.0
CCN(CC)C(=O)Cn1nc(Cc2ccncc2)c2ccccc2c1=O	none (no result: DAX1 inh-1)

Assay outcomes from PubChem.
